The values below come from PubChem BioAssay.

Active and inactive are the calls of the source. Cut-off read from the data, not from the text of the source: active = fold change permeability below about 0.7 or above about 1.3; inactive = in between.

The assay in a line: compounds altering in vitro BBB leakiness – cell-based, FITC-avidin fluorescence, HTS, primary screen (AID 1963498). Note: test concentration not given here. To be noted: brain endothelial barrier, actives lie on both sides.
`O=C(Nc1nc2ccccc2n1CCN1CCOCC1)c1cccc([N+](=O)[O-])c1`: the fold change permeability was 1.9 (active).

As to `CS(=O)(=O)Nc1ccc([N+](=O)[O-])cc1Oc1ccccc1`, the fold change permeability is 0.8 (inactive).

Take `C[C@]12C=CC(=O)C=C1CC[C@@H]1C2=CC[C@]2(C)[C@@H](C(=O)CN3CCN(c4cc(N5CCCC5)nc(N5CCCC5)n4)CC3)CC[C@@H]12`: the fold change permeability is 1.4 (active).

For `Nc1nc(OCc2ccccc2)c2[nH]cnc2n1`, the fold change permeability was 1 (inactive).

Regarding `CCCCCCCCCCCCCCCC(=O)OC(CC(=O)O)C[N+](C)(C)C` (centres undefined), the fold change permeability is 1.3 (active).

As to `COc1ccccc1OCC(O)CN1CCN(CC(=O)Nc2c(C)cccc2C)CC1` (centres undefined), the fold change permeability is 0.8 (inactive).

For `O=C(O)c1cccnc1C(=O)O`, the fold change permeability was 1.1 (inactive).

As to `CO[C@@]1(NC(=O)CSCC#N)C(=O)N2C(C(=O)O)=C(CSc3nnnn3C)CS[C@@H]21`, the fold change permeability is 0.9 (inactive).

For `N=C1CCCN1Cc1[nH]c(=O)[nH]c(=O)c1Cl`, the fold change permeability was 1.6 (active).

As to `Cc1scc2c1N(C(=O)CN1CCN(C)CC1)c1ccccc1NC2=O`, the fold change permeability was 0.8 (inactive).

Regarding `CCOC(=O)Nc1ccc(NCc2ccc(F)cc2)nc1N`, the fold change permeability is 1.6 (active).

`CC(=O)[C@]1(O)Cc2c(O)c3c(c(O)c2[C@@H](O[C@H]2C[C@H](N)[C@H](O)[C@H](C)O2)C1)C(=O)c1ccccc1C3=O`: the fold change permeability was 3.4 (active).

For the molecule `Cc1ccccc1N1CCN(CCc2nnc3n2CCCC3)CC1`, the fold change permeability is 0.9 (inactive).

As to `CCOC(=O)C1=C[C@]2(CC)CCCN3CCc4c(n1c1ccccc41)[C@@H]32`, the fold change permeability is 1.8 (active).

In the case of `Fc1ccc(NC(=S)NCCCn2ccnc2)c(F)c1`, the fold change permeability is 0.9 (inactive).

For the molecule `O=S(=O)(c1cccc2c(I)cccc12)N1CCCNCC1`, the fold change permeability was 0.9 (inactive).

On to `CCCC1O[C@@H]2C[C@H]3[C@@H]4CCC5=CC(=O)C=C[C@]5(C)[C@H]4[C@@H](O)C[C@]3(C)[C@]2(C(=O)CO)O1` (some centres undefined), for which the fold change permeability is 1.1 (inactive).

Take `CCCCN(CCCC)CC(O)c1cc(Cl)cc2c1-c1ccc(Cl)cc1/C2=C/c1ccc(Cl)cc1` (centres undefined): the fold change permeability was 0.9 (inactive).

`NC(=O)c1cc[n+](CC2=C(C(=O)O)N3C(=O)[C@@H](NC(=O)[C@@H](c4ccccc4)S(=O)(=O)[O-])[C@H]3SC2)cc1`: the fold change permeability was 0.8 (inactive).

For the molecule `CNCCCC1c2ccccc2C=Cc2ccccc21`, the fold change permeability is 1.1 (inactive).

For the molecule `CCN(Cc1cccnc1)C(=O)CN(c1ccc(OC)nc1)S(=O)(=O)c1ccccc1C`, the fold change permeability is 1.9 (active).

With `COC(=O)c1c(C)[nH]c(C)c1C(=O)c1ccccc1Cc1ccccc1`, the fold change permeability is 1.2 (inactive).

On to `COc1ccc(Cl)cc1C(=O)NCCc1ccc(S(=O)(=O)NC(=O)NC2CCCCC2)cc1`, for which the fold change permeability was 0.7 (active).

Take `CCCCCOC(=O)Nc1nc(=O)n([C@@H]2O[C@H](C)[C@@H](O)[C@H]2O)cc1F`: the fold change permeability is 1.4 (active).

With `N=C(N)SCCc1cnc[nH]1`, the fold change permeability was 0.7 (active).

As for `CC#CCOC(=O)c1c(C)nc2sc3c(c2c1N)CCC(O)C3` (centres undefined), the fold change permeability is 1.9 (active).

Regarding `C[C@@H](O[C@H]1OCCN(Cc2nn(P(=O)(O)O)c(=O)[nH]2)[C@H]1c1ccc(F)cc1)c1cc(C(F)(F)F)cc(C(F)(F)F)c1`, the fold change permeability was 1.4 (active).

For the molecule `CCN1/C(=C/C(C)=O)Sc2ccc(O)cc21`, the fold change permeability is 1.1 (inactive).

On to `O=C(O)CP(=O)(O)O`, for which the fold change permeability was 1 (inactive).

Turning to `Cc1cc(CN2CCN(c3c(Br)cnc4nc(-c5ccc(N6CCN(C)CC6)cc5)[nH]c34)CC2)no1`, the fold change permeability was 1.4 (active).

For the molecule `COCCOC(=O)C1=C(C)NC(C)=C(C(=O)OC/C=C/c2ccccc2)C1c1cccc([N+](=O)[O-])c1` (centres undefined), the fold change permeability is 1.2 (inactive).

On to `O=C(CCCN1CCC(O)(c2ccc(Cl)cc2)CC1)c1ccc(F)cc1`, for which the fold change permeability is 1.2 (inactive).

Consider `Cc1cc(NC2CCCCC2)nc(-n2nc(C)cc2C)n1`, for which the fold change permeability is 1.3 (active).

`CC(C)(CO)Cc1cc(C(C)(C)C)c(O)c(C(C)(C)C)c1`: the fold change permeability is 1.1 (inactive).

As for `CC(=O)Oc1ccccc1C(=O)O`, the fold change permeability was 1 (inactive).

`C[C@H]1C[C@H]2[C@@H]3CCC4=CC(=O)C=C[C@]4(C)[C@@]3(Cl)[C@@H](O)C[C@]2(C)[C@@]1(O)C(=O)CO`: the fold change permeability was 1.2 (inactive).

With `CC(C)(C)NCC(O)COc1nsnc1N1CCOCC1` (centres undefined), the fold change permeability was 1.4 (active).

As for `NC(=O)c1sc(-c2ccsc2)cc1N`, the fold change permeability was 0.9 (inactive).

As for `COc1cc(NS(C)(=O)=O)ccc1Nc1c2ccccc2nc2ccccc12`, the fold change permeability is 1.2 (inactive).
